Screens deposited in PubChem by several laboratories.
Shown are actives, neighbours in structure and some others; about 3% of the full set was active somewhere.
aSyn 5UTR inh – MLPCN primary screen, SNCA 5' untranslated region; alpha-synuclein 5'UTR reporter, inhibitor activity; inhibition, % (tested at 7.5 µM); 300,000 compounds, 0.82% hits; in the data active means inhibition above about 60%; inconclusive means no clear call, values can overlap the other calls;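 further: H4 neuroglioblastoma cells stably carrying SNCA 5'UTR luciferase fusion; 0% = DMSO wells and 100% = positive control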
SKKanGAS inh – S. pyogenes SKKanGAS growth inhibitors in kanamycin, primary screen, streptokinase expression inhibitor project, SKKanGAS strain, BacTiter-Glo luminescence; 300,000 compounds, 1.3% hits; AID 1662, 2009; inhibition, % at 7.5 µM; 6 h;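 active means mean replicate score, as percent of positive control median, at least 50; inconclusive means mean below 50 but one replicate at or above 50; inactive means mean and every replicate below 50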;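 further: strain carries kanamycin resistance gene driven by streptokinase promoter and grows in 40 µg/ml kanamycin; loss of luminescence reflects streptokinase promoter inhibition or plain growth inhibition; 0% = median of DMSO wells and 100% = positive control at its reference dose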
KLF5 inh – KLF5 expression inhibitors, primary screen, DLD-1 cells, luminescence | DLD-1 KLF5 promoter-luciferase reporter | inhibition, % at 5 µM | 290,000 compounds, 0.23% hits | AID 1700, 2009;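 active means inhibition above a per-plate limit of that plate's mean compound inhibition plus 3 SD, cut at about 60% in these data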;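 further: 0% = DMSO wells and 100% = LY294002 at 200 µM; higher means less KLF5 promoter-driven luciferase light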
IEC-6 tox – cytotoxicity in IEC-6 intestinal epithelial cells, primary screen, cytotoxicity control for KLF5 inhibitor project, cell-based, luminescence. IEC-6 cytotoxicity, luminescence viability. inhibition, % at 5 µM. 290,000 compounds, 0.78% hits. AID 1825, 2009; in the data active means inhibition above about 22%;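 further: 0% = plate median of test compound wells and 100% = cytotoxic reference compound wells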
CSC inhib – cancer stem cell viability inhibitors, primary screen, luminescence. cancer stem cell-like cells viability. inhibition, % at 7.5 µM. 300,000 compounds, 1.1% hits. AID 2717, 2010; in the data active means inhibition above about 75%; inconclusive means no clear call, values can overlap the other calls; tested in HMLE shEcad cells
* hit, by the source's call; ? = inconclusive; · = not tested or not shown.

SMILES | aSyn 5UTR inh | SKKanGAS inh | KLF5 inh | IEC-6 tox | CSC inhib
CC(C)CNC(=O)c1cccc(NC(=O)Cc2ccc(Cl)cc2)c1 | 18.3 | -0.9 | -14.1 | -0.3 | -4.3
O=C1CC(C(=O)Nc2ccc(Cl)cc2[N+](=O)[O-])C2(CCCCC2)O1 (centres undefined) | -8.1 | 6.5 | -36.9 | 4.8 | -18.0
O=C(O)CN1C(=O)/C(=C\c2cc([N+](=O)[O-])ccc2OCc2ccccc2Cl)SC1=S | -3.7 | 55.4* | -10.7 | -2.5 | 1.9
O=C(CN1CCN(c2ccc(O)cc2)CC1)Nc1ccc(SC(F)F)cc1 | 42.1 | 8.9 | -4.3 | 4.4 | 133.7*
COc1ccccc1-c1nnc2sc(-c3cc4ccccc4o3)nn12 | 76.3* | -0.2 | -1.1 | 58.1* | 60.5
Cc1cccc(-n2ncc3c(N(C)C4CCCCC4)ncnc32)c1 | 66.0* | -0.5 | · | · | 55.3
Cc1ccc(OCC(=O)NNC(=O)c2ccc(NC(=O)C3CC3)cc2)c(C)c1 | 7.5 | 3.6 | -3.4 | -0.1 | -0.4
COc1ccccc1CN1CC(C(=O)NCc2ncccc2C)CCC1=O (centres undefined) | -25.4 | 51.2* | -23.8 | -6.7 | -4.1
O=c1cc(N2CCCCC2)c(-c2ccccc2)nn1Cc1ccc(F)cc1 | 30.1 | 16.7 | -0.3 | 3.7 | 40.1
Cc1cc(NS(=O)(=O)c2ccc(NC(=O)CSc3nc4sc(C)c(C)c4c(=O)[nH]3)cc2)no1 | 4.8 | 54.4* | -49.0 | -1.6 | 5.5
CCOC(=O)N1CCC(N2C(=O)c3ccccc3C2Nc2ccc(S(=O)(=O)N(CC)CC)cc2)CC1 (centres undefined) | -9.6 | -11.9 | -10.5 | -3.0 | -10.1
CC(=O)N1CCC2(CC1)CC(=O)c1cc(Cl)ccc1O2 | -3.7 | 1.5 | · | · | -12.2
COc1ccc(CN(C)C(=O)c2cccc(NS(=O)(=O)c3ccccc3)c2)cc1F | 13.6 | -27.7 | 7.6 | -0.5 | 9.9
COc1ccc(/C=C2\Sc3ccc(C(=O)N4CCCC4)cc3N(C)C2=O)cc1OC | 15.2 | 99.8* | -2.2 | 10.7 | -5.2
O=C(Nc1ccccc1-c1nc2ccccc2[nH]1)c1ccc(N2C(=O)CCC2=O)cc1 | -21.9 | 1.1 | -41.1 | -4.3 | 7.0
Cn1c(-c2ccsc2)c(-c2cccs2)c2cc(Br)ccc21 | · | · | · | · | 80.5*
COc1ccc(NC(=O)CSc2nc(O)cc(=O)n2-c2ccccc2OC)cc1 | -3.9 | 87.0* | 0.9 | -5.6 | -8.9
Cc1cc(C)nc(NC(=O)c2ccc(COc3ccccc3Cl)cc2)c1 | 2.8 | 18.4 | 28.4 | 19.1 | 98.5*
COc1ccc(-c2sc3ccccc3c2-c2ccc(OCCN(C)C)cc2)cc1 | · | · | · | · | 142.0*
CCCCn1c(O)c(C(CC)=Nc2ccc3c(c2)CCC3)c(=O)[nH]c1=O | -9.0 | 52.5* | -35.8 | 5.7 | -3.7
Cc1ccccc1CSCCNC(=S)Nc1ccccc1 | -15.7 | -15.4 | -9.1 | -0.4 | -4.6
Cc1ccc(C(=O)c2cc([N+](=O)[O-])ccc2N2CCOCC2)cc1 | 92.2* | 4.6 | 9.9 | 1.7 | ·
COc1cccc(-c2sc3ccc(OC)cc3c2-c2cc(F)cc(OC)c2)c1 | · | · | · | · | 25.5
CCCCCC(=O)Nc1ccc(S(=O)(=O)NC2=NCCCCC2)cc1 | · | · | · | · | -12.2
Cc1cc(C(=O)N/N=C/c2cc(Br)cc([N+](=O)[O-])c2O)c2ccccc2n1 | 18.0 | 105.8* | 3.0 | 1.3 | 40.1
SMILES | aSyn 5UTR inh | SKKanGAS inh | KLF5 inh | IEC-6 tox | CSC inhib
Cc1cc(C(=O)CCl)c(C)n1CCc1ccc(Cl)cc1 | 26.6 | -21.0 | -6.2 | -3.8 | 116.0*
CCCOc1ccc(C(=O)NNC(=S)NC(=O)c2cc(-c3ccc(Cl)cc3)nc3ccccc23)cc1 | 9.4 | 99.3* | -3.1 | 5.3 | 70.6
C[C@H](CO)N1C[C@H](C)[C@H](CN(C)Cc2ccc(-c3ccccc3)cc2)Oc2ccc(NS(=O)(=O)c3ccccc3)cc2CC1=O | · | · | · | · | 97.5*
Cc1nnc(-c2cccc(Br)c2)c2cn(-c3ccc(Br)cc3)nc12 | 16.0 | 55.6* | 0.6 | 3.5 | -3.6
Clc1ccc(-n2ncc3c(N4CCCC4)ncnc32)cc1 | 92.3* | -3.6 | -48.3 | 3.0 | 1.6
Cc1cc(SCC(=O)c2ccc(O)c(O)c2)n2nc(C)c(-c3ccccc3)c2n1 | 2.0 | ? | 21.9 | -0.5 | 119.0*
COc1cccc(C(=O)Oc2c(CN3CCOCC3)cc(Cl)c3cccnc23)c1 | 88.7* | 7.8 | -10.9 | -6.2 | -7.6
COc1cccc(-c2sc3ccc(OC)cc3c2C#CC2(O)CCCCC2)c1 | · | · | · | · | 104.9*
COc1ccc(-n2nc3c(c2NC(=O)CCCl)CSC3)cc1 | -26.8 | -4.7 | -3.5 | -1.3 | -0.8
Cc1ccccc1-n1nc(C(=O)c2cccs2)cc(-c2nc3ccccc3[nH]2)c1=N | 18.1 | 86.0* | -5.9 | -2.8 | 17.8
C=C(C)C1Cc2c(C)nn(-c3ccccc3)c2C1 (centres undefined) | -3.8 | 1.2 | -3.7 | -2.3 | 4.0
C[C@@H]1CC=C[C@H]2[C@H]1C(=O)N(Cc1ccccc1)[C@H]2c1ccc(Br)cc1F | -8.0 | 51.9* | · | · | 31.4
COc1ccc(NC(=O)Cn2nnc(-c3ccccc3NS(=O)(=O)c3ccc(OC)cc3)n2)cc1 | 106.5* | 5.7 | 74.6* | 45.7* | 58.3
O=C(Nc1nncs1)C1COc2ccccc2O1 (centres undefined) | -39.2 | -3.5 | -34.6 | -3.0 | ·
Cc1ccc(S(=O)(=O)N(C)c2ccc(OC(=O)c3cccs3)cc2)cc1C | · | · | · | · | -11.7
COc1cccc(Nc2nc(-c3ccccc3)nc3ccccc23)c1 | -2.6 | 8.3 | -5.6 | -1.8 | 91.5*
O=c1oc2cc(Br)ccc2n1Cc1ccccc1 | -14.8 | 5.0 | -14.7 | 12.8 | 7.0
COC(=O)N(C)c1nc2ccccc2s1 | -76.9 | -11.7 | -13.6 | 4.4 | 6.8
O=C(NC1CC1)C1CCN(S(=O)(=O)c2ccc(Cl)c([N+](=O)[O-])c2)CC1 | · | · | · | · | 63.9
